The values below are quoted from earlier work in PubChem BioAssay AID977611.

One may read the Kd as a measure of binding affinity in units of concentration.

The data set in a line: PubChem AID 977611. The following applies: PDB protein-ligand complexes, literature Kd.

Out of some 3,900 compounds screened, about 3,900 (100%) were called active. The limit is not given here; nearly all actives have Kd up to about 4200 µM. So high a share suggests a set chosen from earlier hits. The list shows a part of the results. Numbered stars: 1 amine (or outer) side, 2 acyl side, 3 side chain; on linkers, the order of the positions; unused ones are H or OH. Bridge positions count the residues as written; N and C are the ends. Where a SMILES comes first, the peptide text is derived from it. Non-standard residues stand in square brackets, D forms with d. Square brackets hold non-standard residues; d marks the D form. Residues, ends and D or L forms follow the SMILES beside them. Peptide text beside a SMILES is read from it. [ ]: non-standard residue; d: D form. Orn(CH(NH2)2) = NC(N)NCCC[C@H](N)C(=O)O; Cha = N[C@@H](CC1CCCCC1)C(=O)O; Orn = NCCC[C@H](N)C(=O)O; X1 = O=C(C[*:1])[*:2]; Aib = CC(C)(N)C(=O)O

Turning to `O=[N+]([O-])c1ccc2c(ccn2[C@H]2C[C@H](O)[C@@H](CO[P+](O)(O)O[P+](O)(O)O[P+](O)(O)O)O2)c1`, where the note is “protein: Ribonucleoside-diphosphate reductase large chain 1, PDB entry 3rsr”, the dissociation constant Kd is 44000 nM (active).

Regarding H-KIIDTGGGFIL-OH, the Kd (protein: DNA excision repair protein ERCC-1, PDB entry 2jnw) is 780 nM (active).

Consider `CC[C@H](C)[C@H](NC(=O)[C@H](Cc1ccc(O)cc1)NC(=O)[C@H](Cc1c[nH]c2ccccc12)NC(=O)[C@H](CC(C)C)NC(=O)[C@H](Cc1c[nH]c2ccccc12)NC(=O)[C@H](CC(N)=O)NC(=O)[C@@H](NC(=O)[C@@H](NC(=O)[C@H](CC(=O)O)NC(=O)[C@H](Cc1ccccc1)NC(=O)[C@H](Cc1c[nH]c2ccccc12)NC(=O)[C@@H](N)CC(N)=O)[C@@H](C)CC)[C@@H](C)O)C(=O)N[C@@H](CCCCN)C(=O)N[C@@H](CCCCN)C(=O)N[C@@H](CCCCN)C(=O)N[C@@H](CCCCN)C(=O)O`, for which the Kd (protein: human fab 4e10, PDB entry 2fx7) is 20 nM (active).

Turning to H-EDDDIKQLAAWAT-OH, under “protein: Programmed cell death 6-interacting protein, PDB entry 3c3r”, the Kd is 41000 nM (active).

With H-TKIDWNKIA-OH, the Kd (protein: Protein S100-B, PDB entry 3iqq) was 2900 nM (active).

Take `CC[C@H](C)[C@H](NC(=O)[C@H](Cc1c[nH]c2ccccc12)NC(=O)[C@H](CC(=O)O)NC(=O)[C@H](CCC(=O)O)NC(=O)[C@H](CC(C)C)NC(=O)[C@@H](N)Cc1ccc(O)cc1)C(=O)N[C@@H](CCCCN)C(=O)N[C@@H](Cc1ccc(O)cc1)C(=O)N[C@@H](CC(N)=O)C(=O)N[C@@H](CC(N)=O)C(=O)N[C@H](C=O)CCC(N)=O` (H-YLEDWIKYNNQ-aldehyde): the Kd (protein: FAB F22-4, PDB entry 3ggw) was 2900 nM (active).

`CC(C)C[C@H](NC(=O)[C@H](Cc1ccc(O)cc1)NC(=O)[C@@H](CCCCN)NC(=O)[C@@H](CO)NC(=O)[C@H](Cc1ccccc1)NC(=O)[C@H](CC1CCCCC1)NC(=O)[C@H](CC(=O)O)NC(=O)[C@H](CO)NC(=O)[C@@H](N)CCCCN)C(=O)N[C@@H](Cc1c[nH]c2ccccc12)C(=O)N[C@@H](CO)C(=O)N[C@@H](CO)C(=O)N[C@@H](CCCCN)C(=O)O` (H-KSD[Cha]F[dS][dK]YLWSSK-OH): the Kd (protein: human Urokinase plasminogen activator surface receptor(uPAR/CD87), PDB entry 1ywh) is 16.4 nM (active).

With `CC[C@H](C)[C@H](NC(=O)[C@H](Cc1ccccc1)NC(=O)[C@H](C)N)C(=O)N[C@H](C(=O)N[C@@H](Cc1c[nH]c2ccccc12)C(=O)N[C@@H](CC(C)C)C(=O)N[C@@H](C)C(=O)N[C@@H](CCCNC(N)N)C(=O)N[C@@H](CCCNC(N)N)C(=O)N[C@@H](CC(C)C)C(=O)N[C@@H](CCCCN)C(=O)N[C@@H](CCCCN)C(=O)NCC(=O)N[C@@H](CCCCN)C(=O)N[C@@H](CCCCN)C(=O)O)[C@@H](C)CC` (H-AFIIWLA[Orn(CH(NH2)2)][Orn(CH(NH2)2)]LKKGKK-OH), the Kd (protein: Calmodulin, PDB entry 2lgf) is 2700 nM (active).

For H-DEEALKQLAEWVS-OH, the Kd (protein: Programmed cell death 6-interacting protein, PDB entry 3c3o) was 44000 nM (active).

Turning to `CC[C@H](C)[C@@H]1NC(=O)[C@@H](NC(=O)[C@H](Cc2ccccc2)NC(=O)[C@H](Cc2c[nH]c3ccccc23)NC(=O)[C@@H](N)CC(N)=O)CSCC(=O)NCCC[C@@H](C(=O)N[C@@H](Cc2c[nH]c3ccccc23)C(=O)N[C@@H](CC(C)C)C(=O)N[C@@H](Cc2c[nH]c3ccccc23)C(=O)N[C@@H](CCCCN)C(=O)N[C@@H](CCCCN)C(=O)N[C@@H](CCCCN)C(=O)N[C@@H](CCCCN)C(=O)O)NC(=O)[C@H]([C@@H](C)O)NC1=O` (H-NWFCIT[Orn]WLWKKKK-OH; linker 4-7 via X1), under “protein: human fab 4e10, PDB entry 2fx9”, the equilibrium dissociation constant (Kd) is 17 nM (active).

As to `CC[C@H](C)[C@H](NC(=O)[C@H](CCC(=O)O)NC(=O)[C@H](CC(N)=O)NC(=O)[C@H](CCC(=O)O)NC(=O)[C@@H](NC(=O)[C@H](Cc1c[nH]c2ccccc12)NC(=O)CNC(=O)[C@H](CO)NC(=O)[C@H](CCC(=O)O)NC(=O)[C@H](CCCCN)NC(=O)[C@H](CO)NC(=O)[C@H](CCCNC(N)N)NC(=O)CN)C(C)C)C(=O)N[C@@H](Cc1ccc(O)cc1)C(=O)N[C@@H](Cc1ccc(O)cc1)C(=O)O` (H-G[Orn(CH(NH2)2)]SKESGWVENEIYY-OH), the Kd (protein: Talin-1, PDB entry 2k00) was 24000 nM (active).

Take `CC(C)C[C@H](NC(=O)[C@@H](NC(=O)CNC(=O)[C@H](Cc1ccc(O)cc1)NC(=O)[C@@H](NC(=O)CNC(=O)[C@@H](NC(=O)[C@H](CCCNC(N)N)NC(=O)[C@H](CCCNC(N)N)NC(=O)[C@H](C)N)[C@@H](C)O)[C@@H](C)O)C(C)C)C(=O)N[C@@H](C)C(=O)N[C@@H](C)C(=O)N[C@@H](Cc1c[nH]c2ccccc12)C(=O)N[C@@H](C)C(=O)N[C@@H](C)C(=O)N[C@@H](C)C(=O)O` (H-A[Orn(CH(NH2)2)][Orn(CH(NH2)2)]TGTYGVLAAWAAA-OH): the Kd (protein: mouse radixin FERM domain, PDB entry 1j19) is 16.4 nM (active).

On to `CC[C@H](C)[C@H](NC(=O)[C@H](CC(=O)O)NC(=O)[C@H](Cc1ccccc1)NC(=O)[C@H](CCCNC(N)N)NC(=O)[C@H](CC(C)C)NC(=O)[C@H](CCCCN)NC(=O)[C@@H](N)CCCCN)C(=O)O` (H-KKL[Orn(CH(NH2)2)]FDI-OH), for which, under “protein: Serine/threonine-protein phosphatase PP1-alpha catalytic subunit, PDB entry 3n5u”, the equilibrium dissociation constant (Kd) is 1200 nM (active).

In the case of H-KEEEDDDMKELENWAGSM-OH, the dissociation constant (Kd) (protein: Programmed cell death 6-interacting protein, PDB entry 3c3q) is 48000 nM (active).

Take `CC[C@H](C)[C@H](NC(=O)[C@H](CC(=O)O)NC(=O)[C@H](Cc1ccccc1)NC(=O)[C@H](Cc1c[nH]c2ccccc12)NC(=O)[C@@H](N)CC(N)=O)C(=O)N[C@H](C(=O)N[C@@H](CC(N)=O)C(=O)NC(C)(C)C(=O)N[C@@H](CC(C)C)C(=O)N[C@@H](Cc1c[nH]c2ccccc12)C(=O)N[C@@H](CCCNC(N)N)C(=O)N[C@@H](CCCNC(N)N)C(=O)O)[C@@H](C)O` (H-NWFDITN[Aib]LW[Orn(CH(NH2)2)][Orn(CH(NH2)2)]-OH): the Kd (protein: human fab 4e10, PDB entry 2fx8) was 302 nM (active).

On to `CC[C@H](C)[C@H](NC(=O)[C@H](CC(C)C)NC(=O)[C@H](CCC(=O)O)NC(=O)[C@H](CCCNC(N)N)NC(=O)[C@H](CCCCN)NC(=O)[C@@H](N)CCCCN)C(=O)N[C@@H](CCC(=O)O)C(=O)N[C@@H](CO)C(=O)N[C@@H](CCCCN)C(=O)N[C@@H](Cc1c[nH]c2ccccc12)C(=O)N[C@@H](Cc1cnc[nH]1)C(=O)N[C@@H](CCCNC(N)N)C(=O)N[C@@H](CC(C)C)C(=O)N[C@@H](CC(C)C)C(=O)N[C@@H](Cc1ccccc1)C(=O)N[C@@H](Cc1cnc[nH]1)C(=O)N[C@@H](CC(=O)O)C(=O)N[C@@H](CCCCN)C(=O)N[C@@H](CCCCN)C(=O)O` (H-KK[Orn(CH(NH2)2)]ELIESKWH[Orn(CH(NH2)2)]LLFHDKK-OH), for which the Kd (protein: Chlamydomonas reinhardtii caltractin (CRC-C), PDB entry 1oqp) is 50 nM (active).

For H-TWIENKLYGM-OH, under “protein: Dock 1 PTB domain, PDB entry 1uef”, the dissociation constant (Kd) is 3200 nM (active).
